Experimental data reported in PubChem BioAssay (NCATS).
Inconclusive results are not listed. Entries that show only a call come without a potency. A structure can be active in one record and inactive in another. The source made the active and inactive calls. Calls follow the shape of the dose curve; as a rule, active = well fitted curve in the direction sought with a large enough effect; inconclusive = small, poorly fitted or top-dose-only effect, or another doubt; inactive = no such curve, though single readings can be large; an effect the other way counts as inactive or inconclusive.

Key:
[1] = qHTS for Inhibitors of Ubiquitin-specific Protease USP2a Using CHOP2 as the Reporter: K633 Counterscreen (AID 652168); conditions: No-enzyme DiUb K48 IQF substrate fluorescence interference, kinetic; series mostly up to 57.5 µM
How it was run: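 Cell-free interference counterscreen without USP2a: compounds pinned into enzyme-free buffer (20 mM Tris pH 8, 2 mM beta-mercaptoethanol, 0.05% Chaps), then DiUb K48-4IQF substrate added (100 nM stock); fluorescence read kinetically, Ex 525/Em 598.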

[2] = qHTS for Inhibitors of Ubiquitin-specific Protease USP2a Using CHOP2 as the Reporter: Cytotox Assay (AID 652170); conditions: HCT116 viability, CellTiter-Glo luminescence, 72 h; series mostly up to 46.1 µM; also: nearly all actives have a fitted effect of over 70% in size; also: potency is read from the fitted curve at half-maximal effect
How it was run: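 HCT116 human colon cancer cells, 600 per well in DMEM with 10% FBS, exposed to compounds for 72 hr at 37 deg C. ATP measured by CellTiter-Glo luminescence, normalized to DMSO cells and no-cell background.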

[3] = molecular target: Ubiquitin carboxyl-terminal hydrolase 2 (Homo sapiens) (UniProt O75604); assay: qHTS for Inhibitors of Ubiquitin-specific Protease USP2a Using CHOP2 as the Reporter: K484 Substrate (AID 652173); conditions: USP2 cleavage of DiUb K48 IQF substrate, fluorescence; series mostly up to 57.5 µM;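 also: cleavage of internally quenched K48 di-ubiquitin substrate measured as rising fluorescence over time; potency is read from the fitted curve at half-maximal effect; nearly all actives have a fitted effect of over 70% in size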
How it was run: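 USP2 (dispensed at 5 nM) was pinned with compounds, then DiUb K48 internally quenched fluorescent substrate (dispensed at 100 nM) was added. The buffer was 20 mM Tris pH 8, 2 mM beta-mercaptoethanol and 0.05% CHAPS. Cleavage was read kinetically as rising fluorescence, Ex 525/Em 598.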

[4] = molecular target: Tyrosine-protein kinase Yes (Homo sapiens) (UniProt P07947); assay: qHTS for small molecule inhibitors of Yes1 kinase: Primary Screen (AID 686947); conditions: Yes1 kinase biochemical qHTS inhibition; series mostly up to 76.9 µM; also: nearly all actives have a fitted effect of over 60% in size; also: potency is read from the fitted curve at half-maximal effect
How it was run: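 ADP-Glo luminescence readout; final 4 nM Yes1, 0.1 mM ATP, 0.3 mg/mL poly(E4Y), Tris pH 7.5, MgCl2, DTT, Brij-35. 20 min compound preincubation, 60 min reaction at RT. Normalized to DMSO wells with and without enzyme.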

[5] = qHTS for small molecule inhibitors of Yes1 kinase: Counter Assay (AID 686950); conditions: series mostly up to 76.9 µM;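 also: no kinase present so only ADP-Glo detection of a fixed ADP amount is tested; luminescence from ADP-Glo reporting ADP in a fixed ATP and ADP mixture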
How it was run: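 Enzyme-free ADP-Glo interference check: compounds were preincubated 20 min in buffer, then an ATP/ADP mix (0.08 mM ATP, 0.02 mM ADP final) was added for 60 min at room temperature before two-step ADP-Glo luminescence detection.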

Sequence of Tyrosine-protein kinase Yes (Homo sapiens) (P07947 whole entry, looked up): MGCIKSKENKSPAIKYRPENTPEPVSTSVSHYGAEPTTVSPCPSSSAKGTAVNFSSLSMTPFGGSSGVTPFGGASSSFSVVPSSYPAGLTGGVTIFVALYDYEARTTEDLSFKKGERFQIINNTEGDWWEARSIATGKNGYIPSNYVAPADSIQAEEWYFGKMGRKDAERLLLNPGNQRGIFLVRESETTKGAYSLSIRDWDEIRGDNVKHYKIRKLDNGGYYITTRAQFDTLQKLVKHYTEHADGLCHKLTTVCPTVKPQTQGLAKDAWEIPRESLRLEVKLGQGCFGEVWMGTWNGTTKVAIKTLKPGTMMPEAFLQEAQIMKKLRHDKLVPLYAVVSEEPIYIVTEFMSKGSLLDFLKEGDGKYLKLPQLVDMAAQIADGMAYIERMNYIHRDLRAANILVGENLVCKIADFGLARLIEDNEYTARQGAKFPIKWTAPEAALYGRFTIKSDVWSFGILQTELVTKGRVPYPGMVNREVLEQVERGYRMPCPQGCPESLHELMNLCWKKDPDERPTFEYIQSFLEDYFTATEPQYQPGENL
Sequence of Ubiquitin carboxyl-terminal hydrolase 2 (Homo sapiens) (O75604 whole entry, looked up): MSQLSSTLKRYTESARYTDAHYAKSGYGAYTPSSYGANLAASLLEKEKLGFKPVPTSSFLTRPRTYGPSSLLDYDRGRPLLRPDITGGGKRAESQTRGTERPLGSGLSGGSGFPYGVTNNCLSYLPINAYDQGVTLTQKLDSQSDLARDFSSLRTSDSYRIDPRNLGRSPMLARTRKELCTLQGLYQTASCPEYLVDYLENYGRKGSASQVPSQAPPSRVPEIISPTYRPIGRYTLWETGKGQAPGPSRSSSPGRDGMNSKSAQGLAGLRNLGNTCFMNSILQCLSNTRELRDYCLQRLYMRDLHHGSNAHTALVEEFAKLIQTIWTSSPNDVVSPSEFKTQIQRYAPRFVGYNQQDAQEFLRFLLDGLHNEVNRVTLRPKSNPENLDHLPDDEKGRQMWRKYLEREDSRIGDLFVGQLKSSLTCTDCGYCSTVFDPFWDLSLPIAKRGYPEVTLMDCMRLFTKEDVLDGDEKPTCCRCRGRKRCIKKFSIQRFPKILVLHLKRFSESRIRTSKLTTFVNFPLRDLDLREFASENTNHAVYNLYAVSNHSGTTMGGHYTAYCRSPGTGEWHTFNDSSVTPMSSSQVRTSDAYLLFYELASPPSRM

Structure (SMILES): Cc1ccc(S(=O)(=O)Nc2cnccc2C(=O)Nc2ccc(-c3nn[nH]n3)cc2)cc1
- outcome [1]: inactive
- Potency [2]: inactive
- Potency [3]: 8.63 µM (active)

Structure (SMILES): N#Cc1cnc(NS(=O)(=O)c2ccc(NC(=O)Cc3ccc(Cl)c(Cl)c3)cc2)s1
- outcome [1]: inactive
- Potency [2]: inactive
- Potency [3]: 3.43 µM (active)

Structure (SMILES): Cc1ccc(-c2cc(C(=O)Nc3ccncc3)c3ccccc3n2)cc1C
- Potency [2]: 18.7 µM (active)

Structure (SMILES): Cc1ccc(S(=O)(=O)Nc2cnccc2C(=O)Nc2ccc3ccccc3c2)cc1
- outcome [1]: inactive
- Potency [3]: 6.11 µM (active)

Structure (SMILES): O=C(Nc1nc(-c2ccccc2)cs1)c1ccncc1NS(=O)(=O)c1ccccc1Cl
- outcome [1]: inactive
- Potency [2]: inactive
- Potency [3]: 1.53 µM (active)

Structure (SMILES): COc1cc(N2CCN(C(C)C)CC2)ccc1Nc1nc(Nc2cccc(F)c2C(=O)O)c2cc[nH]c2n1
- Potency [4]: inactive
- outcome [5]: inactive

Structure (SMILES): NS(=O)(=O)c1ccc(N=Nc2c(O)[nH]c3ccc(C(=O)NCc4ccncc4)cc23)cc1
- Potency [4]: 4.63 µM (active)
- outcome [5]: inactive

Structure (SMILES): NS(=O)(=O)c1ccc(Nc2ncc(-c3ccccc3)o2)cc1
- Potency [4]: inactive
- outcome [5]: inactive

Structure (SMILES): O=C(Nc1n[nH]c2nc(-c3ccc(O)cc3)c(Br)cc12)C1CC1
- Potency [4]: 1.64 µM (active)
- outcome [5]: inactive

Structure (SMILES): Nc1ncnc2occ(-c3ccc(NC(=O)Nc4cc(C(F)(F)F)ccc4F)cc3)c12
- Potency [4]: 2.07 µM (active) and inactive
- outcome [5]: inactive

Structure (SMILES): COc1cc(C=NNc2ncnc3[nH]ncc23)ccc1O
- Potency [4]: 0.232 µM (active)
- outcome [5]: inactive

Structure (SMILES): COc1cc(C)c(NC(=O)CN(C)C)cc1Nc1nc(Nc2cccc(F)c2C(N)=O)c2cc[nH]c2n1
- Potency [4]: inactive
- outcome [5]: inactive
